In PubChem BioAssay:
The source made the active and inactive calls.

How the values were obtained:
[1] = test system: PRMT1 (protein arginine N-methyltransferase 1); experiment: PRMT1 binders on small-molecule microarrays, primary screen, biochemical, small-molecule microarray, 635 nm fluorescence (AID 1088); conditions: small-molecule microarray binding, higher = more signal;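 also: binding of Prmt1 protein to compounds spotted on small-molecule microarray slides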
[2] = yeast growth modulation, basal conditions, primary screen, YJM789 clinical isolate, OD600, 24 h (AID 1089);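 also: growth of clinical yeast isolate S. cerevisiae YJM 789 seeded 1000 cells per well; test concentration not given here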; conditions: S. cerevisiae YJM789 growth, higher = more signal, called active from +8 up or from −8 down
[3] = fission yeast growth modulation, primary screen, strain 972, OD600, 24 h, no modulator (AID 1090);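 also: basal condition with compound alone and no growth modifier present; test concentration not given here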; conditions: S. pombe 972 growth, higher = more signal, called active from +8 up or from −8 down
[4] = S. cerevisiae growth modulation with rapamycin, primary screen, strain BY4716, OD600, 96 h (AID 1091); conditions: higher = more signal, called active from +8 up or from −8 down; also: test concentration not given here
[5] = molecular target: Torsin-1A-interacting protein 2 (Homo sapiens) (UniProt Q8NFQ8); experiment: LULL1 binders on small-molecule microarray, primary screen, cell lysate, human LULL1 lysate, 635/667 nm fluorescence (AID 1092); conditions: hLULL1 lysate binding, 635 nm fluorescence, higher = more signal;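 also: probe is lysate of COS7 cells overexpressing human LULL1; score merges per-feature 667 nm fluorescence with signal-to-noise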
Torsin-1A-interacting protein 2 (Homo sapiens), sequence (Q8NFQ8 whole entry, looked up): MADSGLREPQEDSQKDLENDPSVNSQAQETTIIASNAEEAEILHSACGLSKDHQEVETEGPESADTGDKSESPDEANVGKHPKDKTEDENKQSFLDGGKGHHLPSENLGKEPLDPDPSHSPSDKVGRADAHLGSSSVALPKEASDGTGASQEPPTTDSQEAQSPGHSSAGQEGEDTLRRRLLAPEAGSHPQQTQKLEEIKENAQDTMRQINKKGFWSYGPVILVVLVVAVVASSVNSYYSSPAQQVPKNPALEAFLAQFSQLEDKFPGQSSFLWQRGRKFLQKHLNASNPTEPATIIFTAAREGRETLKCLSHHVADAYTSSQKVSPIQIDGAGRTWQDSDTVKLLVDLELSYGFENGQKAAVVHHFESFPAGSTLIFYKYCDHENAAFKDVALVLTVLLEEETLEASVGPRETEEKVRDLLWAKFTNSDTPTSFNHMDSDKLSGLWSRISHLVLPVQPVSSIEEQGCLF

[6] = E. coli growth modulation, two-sided OD650, primary screen, E. coli filamentation project, strain DRC41, 24 h (AID 1093); conditions: OD650, 24 h, higher = more signal, called active from +8 up or from −8 down;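 also: MC1000 strain lacking acrAB efflux and sulA so SOS filamentation is blocked; test concentration not given here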
[7] = small-molecule microarray binders of probe aLefty2, primary screen, biochemical, biotinylated probe, 635/667 nm fluorescence (AID 1094); conditions: higher = more signal;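 also: score merges spot fluorescence near 667 nm with spot signal-to-noise ratio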
[8] = test system: Noggin (protein binding on small-molecule microarray); experiment: Noggin binders on small-molecule microarray, primary screen, biochemical, 635/667 nm fluorescence (AID 1095); conditions: 635 nm fluorescence, higher = more signal;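 also: score merges 667 nm feature fluorescence with signal to noise over triplicate slides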
[9] = molecular target: Neurogenic locus notch homolog protein 3 (Homo sapiens) (UniProt Q9UM47); experiment: NOTCH3 binders on small-molecule microarray, primary screen, biochemical, 635/667 nm fluorescence (AID 1096); conditions: NOTCH3 binding, 635 nm fluorescence, higher = more signal
Neurogenic locus notch homolog protein 3 (Homo sapiens), sequence (Q9UM47 whole entry, looked up): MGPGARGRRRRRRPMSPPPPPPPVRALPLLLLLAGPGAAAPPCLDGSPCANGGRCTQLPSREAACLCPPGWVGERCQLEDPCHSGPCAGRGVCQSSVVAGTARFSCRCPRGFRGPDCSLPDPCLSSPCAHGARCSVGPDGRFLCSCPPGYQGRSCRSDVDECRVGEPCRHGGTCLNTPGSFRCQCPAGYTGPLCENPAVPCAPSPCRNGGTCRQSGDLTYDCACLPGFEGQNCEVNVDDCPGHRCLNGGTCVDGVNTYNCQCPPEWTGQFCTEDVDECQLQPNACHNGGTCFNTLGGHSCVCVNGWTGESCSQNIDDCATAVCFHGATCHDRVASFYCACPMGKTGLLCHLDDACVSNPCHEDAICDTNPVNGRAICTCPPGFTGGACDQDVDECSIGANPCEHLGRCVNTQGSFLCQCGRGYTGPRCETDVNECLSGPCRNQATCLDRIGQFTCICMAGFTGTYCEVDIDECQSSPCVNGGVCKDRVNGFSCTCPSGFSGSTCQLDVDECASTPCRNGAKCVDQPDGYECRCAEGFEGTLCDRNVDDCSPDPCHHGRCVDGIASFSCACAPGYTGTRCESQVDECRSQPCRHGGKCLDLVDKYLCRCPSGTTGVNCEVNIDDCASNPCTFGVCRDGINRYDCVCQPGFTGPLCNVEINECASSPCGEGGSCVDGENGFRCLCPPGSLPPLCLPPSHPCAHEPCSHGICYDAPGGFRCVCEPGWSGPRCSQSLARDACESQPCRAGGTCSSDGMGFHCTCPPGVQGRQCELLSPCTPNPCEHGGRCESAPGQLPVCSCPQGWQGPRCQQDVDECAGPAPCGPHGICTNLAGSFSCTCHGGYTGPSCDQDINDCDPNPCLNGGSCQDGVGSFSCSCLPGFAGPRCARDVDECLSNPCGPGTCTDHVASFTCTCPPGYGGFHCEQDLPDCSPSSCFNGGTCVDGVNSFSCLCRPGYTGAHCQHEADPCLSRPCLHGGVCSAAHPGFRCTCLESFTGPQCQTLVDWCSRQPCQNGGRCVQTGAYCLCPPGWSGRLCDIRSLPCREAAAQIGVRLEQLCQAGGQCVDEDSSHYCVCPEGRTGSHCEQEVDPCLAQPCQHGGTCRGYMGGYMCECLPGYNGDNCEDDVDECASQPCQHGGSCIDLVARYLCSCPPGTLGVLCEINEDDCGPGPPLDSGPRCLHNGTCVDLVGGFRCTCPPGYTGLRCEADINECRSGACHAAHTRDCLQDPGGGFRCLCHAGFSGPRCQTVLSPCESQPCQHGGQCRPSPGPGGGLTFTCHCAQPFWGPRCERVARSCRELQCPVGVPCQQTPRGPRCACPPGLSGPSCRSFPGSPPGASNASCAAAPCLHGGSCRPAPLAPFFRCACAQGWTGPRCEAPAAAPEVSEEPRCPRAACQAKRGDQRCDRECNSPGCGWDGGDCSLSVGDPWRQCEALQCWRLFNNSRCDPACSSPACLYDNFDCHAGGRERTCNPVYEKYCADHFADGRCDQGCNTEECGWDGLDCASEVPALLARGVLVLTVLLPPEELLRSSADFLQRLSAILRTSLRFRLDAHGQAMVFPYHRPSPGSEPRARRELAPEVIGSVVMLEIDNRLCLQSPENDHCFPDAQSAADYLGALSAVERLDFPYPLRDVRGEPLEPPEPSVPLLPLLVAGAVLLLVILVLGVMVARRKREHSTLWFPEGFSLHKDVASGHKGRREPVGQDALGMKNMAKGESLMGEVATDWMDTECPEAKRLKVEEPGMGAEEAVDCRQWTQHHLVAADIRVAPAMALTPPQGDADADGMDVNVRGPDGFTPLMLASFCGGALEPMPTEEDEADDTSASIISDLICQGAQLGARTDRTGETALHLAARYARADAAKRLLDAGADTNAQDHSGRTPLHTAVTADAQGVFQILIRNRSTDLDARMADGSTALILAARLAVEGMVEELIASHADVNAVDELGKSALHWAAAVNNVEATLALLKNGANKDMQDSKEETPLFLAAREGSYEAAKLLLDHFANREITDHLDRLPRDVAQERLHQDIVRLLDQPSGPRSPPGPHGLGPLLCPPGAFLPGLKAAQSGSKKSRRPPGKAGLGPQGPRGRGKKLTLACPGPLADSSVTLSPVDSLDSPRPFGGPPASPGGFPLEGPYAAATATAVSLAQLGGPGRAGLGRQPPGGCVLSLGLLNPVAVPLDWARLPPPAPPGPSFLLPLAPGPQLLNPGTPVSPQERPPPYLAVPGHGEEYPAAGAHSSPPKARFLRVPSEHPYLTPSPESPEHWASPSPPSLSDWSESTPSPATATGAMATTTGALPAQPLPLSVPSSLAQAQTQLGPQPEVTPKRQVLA

[10] = small-molecule microarray binders of probe aEGFR, primary screen, biochemical, biotinylated probe, 635/667 nm fluorescence (AID 1097); conditions: higher = more signal;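 also: probe is a biotinylated anti-EGFR antibody binding compounds printed on slides; score combines fluorescence near 667 nm and signal to noise of each spot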

Row | SMILES | composite z-score [1] | z-score [2] | z-score [3] | z-score [4] | composite z-score [5] | z-score [6] | composite z-score [7] | composite z-score [8] | composite z-score [9] | composite z-score [10]
1 | C#CCN1[C@H](/C=C/C2CC2)[C@H](Cc2ccccc2)OC(=O)[C@@H]1Cc1ccccc1 | 0.663 | -0.651 (inactive) | 0.241 (inactive) | 0.79 (inactive) | 0.613 | -0.714 (inactive) | -0.102 | 0.792 | 0.0922 | -0.118
2 | CN1C(=O)C2C=CC(C(O)c3ccccc3)N(N3CCCCC3)C2C1=O (stereo not given) | 0.664 | 0.201 (inactive) | 0.24 (inactive) | 0.404 (inactive) | 3.52 | -2.05 (inactive) | 0.0215 | 0.145 | 0.646 | 0.0713
3 | C[C@H]1C2[C@H](Cc3ccccc3)NC(=O)[C@]23C(=O)NCC(=O)N2CCC[C@H]2C(=O)NC/C=C/CCC/C=C/C3[C@@H]2O[C@]12C (stereo not given in full) | -1.33 | 0.291 (inactive) | -0.0836 (inactive) | -0.0152 (inactive) | -1.02 | 1.51 (inactive) | -0.18 | -0.627 | -0.508 | -0.278
4 | OB1C=CCC(CCc2ccccc2)O1 (stereo not given) | -1.12 | -1.95 (inactive) | -2.06 (inactive) | -0.762 (inactive) | -1.05 | 1.96 (inactive) | -0.192 | -0.0988 | -1.12 | -0.211
5 | C=CCC(OC(C)=O)[C@@H]1[C@@H](N(Cc2cc3ccccc3o2)C(=O)Cc2ccc(OC)cc2)c2cc(OCCCO)ccc2N1C(=O)c1ccc2ccccc2c1 (stereo not given in full) | -0.843 | -0.179 (inactive) | 0.568 (inactive) | 0.194 (inactive) | -0.266 | -0.457 (inactive) | -0.0097 | -0.104 | -0.379 | -0.201
6 | CC1CC/C=C\[C@H]2OC34C=CCN(Cc5ccccc5)C(=O)[C@H]3N(C(C)CO)C(=O)[C@@H]4C2C(=O)O1 (stereo not given in full) | -0.938 | -0.875 (inactive) | -1.48 (inactive) | -0.577 (inactive) | 0.44 | 0.524 (inactive) | -0.092 | 0.392 | 0.158 | -0.0916
7 | C=CC[C@]1(C(N)=O)N=C(c2ccc(OCCCO)cc2)O[C@H]1c1ccccc1 | 0.243 | -0.52 (inactive) | -0.0257 (inactive) | -0.953 (inactive) | 2.17 | 0.0588 (inactive) | 0.0493 | 0.201 | -0.674 | -0.165
8 | COc1ccc(NN2C(C(O)c3ccc(N(C)C)cc3)C=CC3C(=O)N(C4CCCCC4)C(=O)C32)cc1 (stereo not given) | 1.51 | -0.229 (inactive) | 0.594 (inactive) | 0.687 (inactive) | 2.91 | -0.386 (inactive) | 0.329 | 0.134 | 1.09 | 0.174
9 | C=CC[C@]1(C(N)=O)COC(c2ccc(OCCCO)cc2)=N1 | 0.322 | 0.924 (inactive) | -1.09 (inactive) | -1.09 (inactive) | 1.38 | 1.27 (inactive) | 0.301 | 0.27 | -0.769 | -0.139
10 | CN(C)CCCCNC(=O)[C@@H]1C[C@@H]2C(=O)N[C@@H](CCCCN)C(=O)N2[C@@H]1c1ccc(O)cc1 | 1.3 | 0.184 (inactive) | 1.17 (inactive) | 3.58 (inactive) | 1.12 | 0.813 (inactive) | 0.0864 | 0.855 | 0.159 | 0.0552
11 | CC(CO)N1C(=O)[C@@H]2C3C(=O)OCCC/C=C\[C@H]3OC23C=CCN(CCN2CCOCC2)C(=O)[C@@H]13 (stereo not given in full) | 0.871 | -0.321 (inactive) | -0.802 (inactive) | -0.215 (inactive) | -0.675 | -0.19 (inactive) | -0.207 | -0.0152 | 0.159 | -0.187
12 | COCCOC(=O)N1C(=O)[C@@]2(c3cc(C#Cc4ccc(OC)cc4)ccc31)[C@H](c1ccc(O)cc1)N1[C@H](c3ccccc3)[C@H](c3ccccc3)OC(=O)[C@H]1[C@@H]2C(=O)Nc1nc2ccccc2s1 | 1.56 | 0.15 (inactive) | 0.0615 (inactive) | 0.684 (inactive) | 2.06 | -0.944 (inactive) | -0.0376 | 1.09 | 1.08 | -0.0103
13 | CS(=O)(=O)CCOC(=O)C1=CC(CCCO)=CC(C2CC2)N(Cc2cc3c(cc2Br)OCO3)C=C1C(=O)OCCS(C)(=O)=O (stereo not given) | 1.37 | -0.955 (inactive) | -1.87 (inactive) | -1.32 (inactive) | 1.84 | 0.102 (inactive) | 0.0723 | 0.39 | 0.533 | 0.0423
14 | COC(=O)[C@@]1(Cc2ccccc2)[C@H]2c3cc(C(=O)N(C)C)n(Cc4ccc(OC)c(OC)c4)c3C[C@H]2CN1C(=O)c1ccccc1 | 0.42 | -0.257 (inactive) | 0.836 (inactive) | 0.534 (inactive) | 3.53 | -0.793 (inactive) | 0.728 | 0.0998 | 1.03 | 0.426
15 | CCOC(=O)C[C@H]1[C@H](OC(=O)c2ccc(C(=O)c3ccccc3)cc2)[C@@H](NC(=O)Cc2ccc(OC)cc2)c2cc(OCCCO)ccc2N1C(=O)c1ccc2ccccc2n1 | 0.794 | 0.328 (inactive) | -0.22 (inactive) | 0.605 (inactive) | 1.6 | 0.213 (inactive) | 0.0768 | 0.666 | 1.16 | 0.0182
16 | Cc1ccc(/C=C/C=O)cc1 | -0.379 | 0.427 (inactive) | -4.06 (inactive) | -0.141 (inactive) | -0.1 | 0.492 (inactive) | -0.123 | -0.244 | -0.998 | -0.135
17 | COC(=O)[C@@]1(Cc2ccc(OC)cc2)[C@H]2c3cc(C(=O)N4CCCC4)n(Cc4nc5ccccc5[nH]4)c3C[C@H]2CN1C(=O)c1ccccc1 | 0.661 | -0.0237 (inactive) | 0.955 (inactive) | 2.07 (inactive) | 3.73 | 0.138 (inactive) | 0.759 | -0.214 | 1.05 | 0.225
18 | CC(C)NC(=O)[C@@H]1c2ccccc2C(=O)N(C(C)C)[C@H]1c1ccc(CO)cc1 | 1.44 | 0.549 (inactive) | 0.458 (inactive) | 0.386 (inactive) | 2.99 | 1.36 (inactive) | -0.0478 | -1.94 | -0.715 | -0.44
19 | COCC(=C=CC[C@H](O)c1cccc(OCCO)c1)CCO | 1.47 | -0.45 (inactive) | -0.19 (inactive) | -0.55 (inactive) | 2.12 | 0.0234 (inactive) | -0.185 | 0.69 | 0.898 | -0.112
20 | CCOC(=O)C[C@H]1[C@H](OC(=O)c2cc3ccccc3oc2=O)[C@@H](NC(=O)CC(C)C)c2cc(OCCCO)ccc2N1C(=O)c1ccccc1 | 0.983 | -0.789 (inactive) | -0.769 (inactive) | -0.193 (inactive) | 1.52 | 2.64 (inactive) | -0.0661 | 0.805 | 0.606 | -0.0828
21 | Cc1c(NC(=O)/C(C#N)=C/c2cccc([N+](=O)[O-])c2)c(=O)n(-c2ccccc2)n1C | 0.366 | -3.18 (inactive) | -2.55 (inactive) | -2.2 (inactive) | 1.92 | 0.0751 (inactive) | -0.26 | 0.21 | 1.07 | 0.006
22 | CCCCC(=C=CC[C@@H](O)c1cccc(OCCO)c1)C[C@@H](O)c1ccccn1 | 1.55 | -0.937 (inactive) | -0.606 (inactive) | -0.725 (inactive) | 2.07 | 0.149 (inactive) | -0.207 | 1.46 | 1.01 | -0.099
23 | COCCCNC(=O)[C@@H]1c2ccccc2C(=O)N(Cc2ccccc2)[C@H]1c1ccc(CO)cc1 | 0.726 | -1.29 (inactive) | -0.0108 (inactive) | -0.212 (inactive) | 1.53 | -0.167 (inactive) | 0.384 | 0.525 | 0.109 | 0.236
24 | O=C1O[C@@H](c2ccccc2)[C@@H](c2ccccc2)N2[C@@H](c3ccccc3OCCO)[C@]3(C(=O)Nc4ccccc43)[C@@H](C(=O)O)[C@H]12 | 1.02 | 0.232 (inactive) | -1.1 (inactive) | -1.17 (inactive) | 3.02 | -0.413 (inactive) | -0.175 | -0.314 | 0.406 | -0.185
25 | COCC(=C=CC[C@H](O)c1cccc(OCCO)c1)C[C@H](O)c1cc(Cl)cc(Cl)c1O | 1.54 | 1.11 (inactive) | -0.6 (inactive) | -0.225 (inactive) | 1.29 | 0.706 (inactive) | -0.143 | 0.908 | 1.04 | 0.0837
26 | CC(=O)NCCCC[C@@H]1NC(=O)[C@H]2C[C@@H](C(=O)NCCCCCNC(=O)CS)[C@@H](c3ccc(O)cc3)N2C1=O | 0.524 | 1.16 (inactive) | 0.0772 (inactive) | 1.76 (inactive) | 1.69 | 0.358 (inactive) | -0.0727 | -0.309 | -0.527 | -0.171
27 | O=C1C2C=CC(C(O)c3ccc(-c4ccccc4)s3)N(Nc3ccccc3)C2C(=O)N1c1ccccc1 (stereo not given) | 1.26 | -0.307 (inactive) | 1.63 (inactive) | 0.355 (inactive) | 4.34 | -0.579 (inactive) | 0.0711 | 0.182 | 1.11 | -0.0565
28 | COC(=O)[C@]1(CCC(=O)OC(C)(C)C)N=C(c2ccc(OCCCO)cc2)O[C@@H]1c1ccccc1 | 1.14 | -0.401 (inactive) | -1.72 (inactive) | 1.97 (inactive) | 1.4 | 2.85 (inactive) | 0.289 | -0.499 | 0.0628 | -0.0689
29 | COc1ccc([C@H]2OC[C@@H]3CCC(=O)N32)cc1 | -0.136 | -0.481 (inactive) | -0.809 (inactive) | 0.981 (inactive) | 0.399 | -0.013 (inactive) | -0.0699 | 0.397 | 1.01 | 0.0826
30 | COc1ccc(C(O)C2C=CC3C(=O)N(C)C(=O)C3N2NC(=O)OC(C)(C)C)c2ccccc12 (stereo not given) | 1.57 | -0.842 (inactive) | 1.64 (inactive) | 0.577 (inactive) | 3.12 | -0.618 (inactive) | 0.284 | -0.149 | 1.08 | 0.0185
